Screens (PubChem BioAssay)
CYP2C9 inhib = human CYP2C9 inhibition | AID 777 | inhibition, % at 5 µM | CYP2C9 Supersomes, luciferin-H conversion, luminescence | 20% of 96,000 active;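 active = blocking of liver enzyme CYP2C9 beyond about 50% at 5 µM, limit read from the data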
Target sequence (P11712 whole entry, looked up): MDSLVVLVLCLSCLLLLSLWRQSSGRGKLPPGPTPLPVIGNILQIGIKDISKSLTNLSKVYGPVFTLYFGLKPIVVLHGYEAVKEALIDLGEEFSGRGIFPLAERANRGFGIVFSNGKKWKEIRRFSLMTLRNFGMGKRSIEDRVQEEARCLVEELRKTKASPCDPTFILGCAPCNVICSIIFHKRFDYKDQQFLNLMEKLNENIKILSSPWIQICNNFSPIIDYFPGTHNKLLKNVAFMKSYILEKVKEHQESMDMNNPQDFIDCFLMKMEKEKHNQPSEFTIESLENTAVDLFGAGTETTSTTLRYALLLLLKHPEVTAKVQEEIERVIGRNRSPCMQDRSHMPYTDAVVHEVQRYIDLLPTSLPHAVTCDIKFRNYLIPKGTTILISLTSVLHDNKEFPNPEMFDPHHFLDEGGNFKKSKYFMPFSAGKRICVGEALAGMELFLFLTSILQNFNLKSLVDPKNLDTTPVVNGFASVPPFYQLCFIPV
CYP2C9 activ = activators of human CYP2C9. P11712. recombinant CYP2C9, luciferin-H conversion, luminescence; hits give high values; factor 1 = untreated enzyme, 0 = blocked. activation factor at 5 µM. 1.4% of 96,000 active. AID 1024;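 active = activation factor of 2 or more for CYP2C9 at a 5 µM dose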;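 note: 0 = sulfaphenazole-blocked wells and 1 = vehicle-only wells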
CYP2C19 inh = inhibitors of human CYP2C19. CYP2C19 Supersomes, luciferin-H EGE luminescence, 30 min. AID 778. inhibition, % at 5 µM. P33261. 21% of 96,000 active;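 active = CYP2C19 inhibition above a set limit at 5 µM in the primary screen, cut at about 50% in these data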;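 note: plate controls were negative control wells for no effect and 2.5 mM tranylcypromine positive control for full effect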
Mac1 fbg enh = increases human CD11b/CD18 adhesion to fibrinogen. P05107+P11215. K562 CD11b/CD18 adhesion to fibrinogen, ATPlite luminescence. activation, % at 10 µM. 0.07% of 93,000 active;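 active = 10 µM primary screen giving 50% or more activity, confirmed by 40% or more on retest at that dose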
CD11b adhes inh = CD11b/CD18-fibrinogen binding inhibition | AID 1497 | inhibition, % at 10 µM | 0.54% of 93,000 active | K562 CD11b/CD18 adhesion to fibrinogen, ATPlite luminescence; Mn2+ added to activate the integrin | P05107+P11215;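 active = primary inhibition of 50% or more at 10 µM, then 40% or more on retest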
CYP2C19 activ = cytochrome P450 2C19 (human) activation; P33261; recombinant CYP2C19, luciferin-H EGE luminescence; hits give high values; 0 = fully inhibited enzyme, 1 = untreated enzyme; activation factor at 5 µM; 96,000 tested, under 10 active;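 active = activation factor of at least 2 at 5 µM in the primary screen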;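 note: 0 = wells with 2.5 mM tranylcypromine and 1 = vehicle-only wells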
Active calls of the source: *; · = no result given. Shown are actives, neighbours in structure and some others; about 28% of the full set was active somewhere.

SMILES | CYP2C9 inhib | CYP2C9 activ | CYP2C19 inh | Mac1 fbg enh | CD11b adhes inh | CYP2C19 activ
NC(=O)c1nn(-c2ccccc2)c(=O)cc1O | -6 | 1.1 | -8 | 7 | 6 | 1.1
COC(=O)c1ccccc1NC(=O)CN(c1cc(OC)ccc1OC)S(C)(=O)=O | 98* | 0 | 91* | -4 | 2 | 0.1
CCOC(=O)C1CCN(C(=O)/C=C/c2ccc(OC)cc2)CC1 | 44 | 0.6 | 87* | -4 | 1 | 0.1
O=C(CN(Cc1cccs1)C(=O)CN1C(=O)COc2ccccc21)NCc1ccco1 | 13 | 0.9 | 12 | 3 | -18 | 0.9
O=C(CSc1nc2ccccc2o1)Nc1ccc(N2CCOCC2)c(Cl)c1 | 89* | 0.1 | 73* | -8 | 101 | 0.3
O=C1C(=O)N(CNc2ccccn2)c2ccccc21 | -5 | 1.1 | 9 | · | · | 0.9
CCc1nnc(NC(=O)C2CCCN2S(=O)(=O)c2ccc(F)cc2)s1 (stereo unspecified) | 86* | 0.1 | 76* | -2 | -6 | 0.2
COc1ccc(-c2occ(C(=O)O)c2C(=O)O)cc1 | -14 | 1.1 | 3 | -3 | -10 | 1
O=c1c2cnn(-c3ccccc3Cl)c2ncn1Cc1cccnc1 | 10 | 0.9 | 53* | 2 | -24 | 0.5
CCn1c(CC(=O)Nc2ccccc2)nnc1SCC(=O)Nc1ccccc1C(=O)OC | 3 | 1 | 1 | 8 | -11 | 1
Cc1c(C(=O)NC(C)C)sc2ncn(CC(=O)N3CCC(C)CC3)c(=O)c12 | 63* | 0.4 | 39 | 5 | -10 | 0.6
CC(=NCCN1CCN(C(=S)Nc2ccccc2)CC1)C1=C(O)CC(C)(C)CC1=O | 14 | 0.9 | 40 | -4 | 5 | 0.6
Cc1cc(C)cc(OCc2nnc(SCC(=O)N3CCN(c4ccccc4)CC3)o2)c1 | 21 | 0.8 | 39 | 13 | -12 | 0.6
N#CC1=C(N)C(C#N)(C#N)[C@H](c2ccncc2)[C@H]2CC3(CC=C12)OCCO3 | 71* | 0.3 | 51* | -4 | 1 | 0.5
Nc1nc2ccc(S(=O)(=O)N3CCCCC3)cc2s1 | -46 | 1.5 | 31 | -5 | 14 | 0.7
Cc1c(NS(=O)(=O)c2cccc(C(=O)NCc3ccc(Cl)cc3)c2)c(=O)n(-c2ccccc2)n1C | 33 | 0.7 | 51* | -1 | 2 | 0.5
COc1ccc(CCNC(=O)C(=O)NCc2ccccc2)cc1OC | 15 | 0.9 | 2 | · | · | 1
CCN=C1SC(CC(=O)NCCc2ccc(OC)c(OC)c2)C(=O)N1CC (stereo unspecified) | 22 | 0.8 | 17 | · | · | 0.8
O=C(COC(=O)CC12CC3CC(CC(Br)(C3)C1)C2)NC(=O)NCc1ccco1 | 64* | 0.4 | 46 | · | · | 0.5
CCCC(C)NC(=O)COC(=O)c1ccc(Cl)c(S(N)(=O)=O)c1 (stereo unspecified) | -34 | 1.3 | 7 | -1 | -2 | 0.9
CCCCCn1c(=O)c(F)cn(Cc2ccc(OC)c([N+](=O)[O-])c2)c1=O | 52* | 0.5 | 12 | -2 | -15 | 0.9
O=S(=O)(c1cccc(F)c1)N1CCN(Cc2ccc3c(c2)OCO3)CC1 | 86* | 0.1 | 91* | -2 | 2 | 0.1
CCOC(=O)CC(=O)CSc1nc(-c2cccnc2)ccc1C#N | 34 | 0.7 | 30 | -2 | -18 | 0.7
COc1cccc(NC(=O)CNC(=O)c2ccccc2)c1 | 46 | 0.5 | 50* | 0 | -14 | 0.5
CC(Oc1cc(-c2ccccc2)cc2ccccc12)C(=O)N1CCOCC1 (stereo unspecified) | 35 | 0.6 | 43 | -1 | 21 | 0.6
SMILES | CYP2C9 inhib | CYP2C9 activ | CYP2C19 inh | Mac1 fbg enh | CD11b adhes inh | CYP2C19 activ
COc1ccc(Cl)cc1N(CC(=O)N1CCN(Cc2ccccc2)CC1)S(C)(=O)=O | 12 | 0.9 | 55* | 0 | 3 | 0.5
CCCc1nc2ccccc2c(C(=O)OCC(=O)Nc2cccc(S(=O)(=O)N3CCOCC3)c2)c1CC | 44 | 0.6 | 46 | · | · | 0.5
O=C(NCc1ccc2c(c1)OCO2)C1CC(c2ccccc2O)=NO1 (stereo unspecified) | -44 | 1.4 | 28 | -5 | 25 | 0.7
Cc1sc(NC(=O)CSc2nnc(C)c(=O)[nH]2)c(C#N)c1C | 97* | 0 | 12 | 0 | -12 | 0.9
CCN(CC)S(=O)(=O)c1cccc(-c2nnc(SCC(=O)NC)n2CCc2ccccc2)c1 | 38 | 0.6 | 45 | 1 | -16 | 0.6
CN(c1nc(-c2ccccc2)cs1)C1CCS(=O)(=O)C1 (stereo unspecified) | 18 | 0.8 | 58* | 4 | -10 | 0.4
COc1cccc(-c2nc(NC(C)C)c3ccccc3n2)c1O | 28 | 0.7 | 8 | -6 | 26 | 0.9
COC(=O)COc1ccc(S(=O)(=O)NCCC2=CCCCC2)cc1Cl | 29 | 0.7 | 97* | 1 | 4 | 0
O=C(O)COc1ccc(Br)cc1/C=N/O | -22 | 1.2 | -24 | -1 | 7 | 1.2
COc1ccc(S(=O)(=O)n2cnc3cc(C)c(C)cc32)cc1C | 44 | 0.6 | 50 | 2 | 26 | 0.5
O=C(N/N=C\c1ccc(Sc2ccccn2)o1)c1cccc(F)c1 | 60* | 0.4 | 59* | · | · | 0.4
COc1ccc(/C=N/NC(=O)c2nc(-c3ccccc3)n(-c3ccccc3)n2)cc1 | · | · | · | 5 | -6 | ·
CN(C)S(=O)(=O)c1ccc(C(=O)NCCSc2ccccc2)cc1 | 10 | 0.9 | 8 | 1 | 12 | 0.9
CC1CCCCC1NS(=O)(=O)c1ccc(S(=O)(=O)N2CCN(CCC#N)CC2)cc1 (stereo unspecified) | 45 | 0.6 | 52* | 4 | -22 | 0.5
Cc1noc(C)c1CSc1nnc(-c2ccccc2)n1N | 16 | 0.8 | 65* | -2 | -5 | 0.4
Cn1c2c(c3ccccc31)CC/C2=N\O | 17 | 0.8 | 79* | -6 | 0 | 0.2
O=C(Nc1ccc(N2CCOCC2)cc1)Nc1cnsn1 | -5 | 1 | 2 | -1 | 6 | 1
CC(C)(C)n1nc(-c2ccc(Cl)cc2)c2c(N)ncnc21 | 13 | 0.9 | 59* | · | · | 0.4
CN1CCN(C(=O)c2cc3nc(-c4ccc(F)cc4)cc(C(F)(F)F)n3n2)CC1 | -20 | 1.2 | -18 | -4 | 1 | 1.2
CCOC(=O)c1nn(-c2sc(C(=O)OC)c(C)c2C(=O)OC)cc1O | 61* | 0.4 | 100* | 1 | -26 | 0
CCOC(=O)c1cn(-c2nc(-c3ccc(Cl)c(Cl)c3)cs2)c2c(F)c(N3CCOCC3)c(F)cc2c1=O | 17 | 0.8 | -5 | 52* | 6 | 1.1
COC(=O)CCCc1nc2ccccc2s1 | 24 | 0.8 | 38 | · | · | 0.6
CC(=O)Nc1ccc(N2CCN(C(C)=O)CC2)cc1 | -8 | 1.1 | -14 | -5 | 7 | 1.1
